Source: PubChem BioAssay (The Scripps Research Institute Molecular Screening Center)
Hits are enriched below; roughly 4.8% of the tested compounds scored in any of these assays.
SMARCA2 activ: SMARCA2 (BRM) function activators, primary screen, cell-based, luminescence, high throughput | activation, % at 9.1 µM | 370,000 compounds, 1% hits | MG213 cells, MMTV-luciferase reporter, dexamethasone, overnight | AID 652017, 2013; in the data active means activation above about 7.8%
ssDAF-12 act: S. stercoralis DAF-12 nuclear receptor activators, primary screen, cell-based, luminescence, HEK293, GRIP1 co-expression, lit1-tk-luc | AID 652126, 2013 | activation, % at 6.8 µM | HEK293 ssDAF-12/GRIP1 lit1-tk-luc reporter; % of 3 µM dafachronic acid response | Nuclear hormone receptor DAF-12 (Strongyloides stercoralis) | 370,000 compounds, 1% hits;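 active means activation above the mean over all tested compounds plus 3 SD, cut at about 0.9% in these data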
DAX1 inh-1: DAX1 (NR0B1) inhibitors on StAR promoter, primary screen, cell-based, luminescence, SF-1 (NR5A1), full-length DAX-1. HEK293T StAR-luciferase reporter, SF-1/DAX-1 repression relief. inhibition, % at 6.8 µM. 370,000 compounds, 1.1% hits. AID 652010, 2013;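 active means inhibition above the mean over all tested compounds plus 3 SD, cut at about 3.6% in these data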;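 further: higher inhibition means more luminescence from relief of DAX-1 repression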
DAX1 inh-2: DAX1 (NR0B1) inhibitors, primary screen, cell-based, HEK293, Gal4-DAX1, luciferase luminescence | Nuclear receptor subfamily 0 group B member 1 (Homo sapiens), P51843 | HEK293 Gal4-DAX1 luciferase reporter | inhibition, % at 6.75 µM | 340,000 compounds, 0.99% hits;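 active means inhibition above the mean over all tested compounds plus 3 SD, cut at about 4.2% in these data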;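 further: inhibition shows as a rise in luminescence from relieved DAX1 repression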
hgDAF12 agonist: H. glycines DAF-12 receptor agonists, primary screen, cell-based, luminescence, HEK293, GAL4 fusion, UAS-luciferase | Nuclear hormone receptor DAF-12 (Heterodera glycines), GAL4 fusion | HEK293 GAL4-hgDAF12 UAS-luciferase reporter, agonist luminescence; normalized to butyrate control | activation, % at 6.8 µM | 370,000 compounds, 1.8% hits | AID 687014, 2013;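 active means activation above a cutoff set at the mean of all screened compounds plus 3 SD, cut at about 10% in these data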
hcDAF-12 act: H. contortus DAF-12 nuclear receptor activators, primary screen, cell-based, luminescence, HEK293, lit1-tk-luc reporter | AID 652067, 2013 | HEK293 hcDAF-12 lit1-tk-luc reporter; 0% DMSO, 100% Δ7-dafachronic acid | 370,000 compounds, 1.4% hits | activation, % at 6.8 µM;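 active means activation above the mean of all tested compounds plus 3 SD, cut at about 5.5% in these data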
DAX1 conf: DAX1 (NR0B1) inhibitors relieving SF-1 repression, confirmation, cell-based, luminescence, HEK293T, full-length DAX-1, SF-1 activated StAR promoter | shares compounds with DAX1 inh-1 | HEK293T StAR-promoter luciferase reporter, SF-1/DAX-1 repression | inhibition, % at 6.8 µM | 2,400 compounds, 87% hits;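 active means inhibition above the average of every tested compound plus 3 SD, cut at about 3.8% in these data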
Target sequence (P51843 whole entry, looked up): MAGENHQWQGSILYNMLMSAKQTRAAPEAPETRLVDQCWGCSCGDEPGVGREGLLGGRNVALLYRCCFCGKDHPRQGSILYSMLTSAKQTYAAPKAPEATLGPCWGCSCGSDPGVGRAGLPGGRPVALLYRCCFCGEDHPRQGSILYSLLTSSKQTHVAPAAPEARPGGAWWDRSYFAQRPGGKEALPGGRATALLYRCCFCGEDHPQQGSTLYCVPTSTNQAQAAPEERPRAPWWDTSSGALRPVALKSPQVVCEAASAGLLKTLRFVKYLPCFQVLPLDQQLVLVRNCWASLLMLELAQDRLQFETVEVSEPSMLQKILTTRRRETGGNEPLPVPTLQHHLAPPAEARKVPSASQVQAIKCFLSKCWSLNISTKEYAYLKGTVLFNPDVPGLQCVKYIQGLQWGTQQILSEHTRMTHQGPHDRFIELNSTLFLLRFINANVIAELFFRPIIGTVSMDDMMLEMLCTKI
SF1 mutant ctr: StAR reporter signal changes without DAX1, counter-screen for DAX1 inhibitor project, cell-based, luminescence, AF-2 mutant SF-1, transactivation; shares compounds with DAX1 inh-1; HEK293 StAR-luciferase, SF-1 AF2 mutant; inhibition, % at 6.8 µM; 2,400 compounds, 78% hits;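 active means inhibition above the mean of all tested compounds plus 3 SD, cut at about 3% in these data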
Numbers stand for hits; n = inactive; x = not tested or not shown.

SMILES	SMARCA2 activ	ssDAF-12 act	DAX1 inh-1	DAX1 inh-2	hgDAF12 agonist	hcDAF-12 act	DAX1 conf	SF1 mutant ctr
O=C(NCc1cccnc1)C(=O)NCC1OCCCN1S(=O)(=O)c1cc(F)ccc1F (configuration not stated)	n	n	n	n	n	n	x	x
CCC1CCc2sc(C(=O)NCC3CCCO3)cc2C1 (configuration not stated)	7.9	n	10.0	n	11.1	n	7.3	3.5
COc1cccc(C=C2Cc3ccccc3C2=O)c1	n	n	n	x	n	n	x	x
COc1ccc(-n2c(CN3CCN(C)CC3)nc3ccc([N+](=O)[O-])cc3c2=O)c(OC)c1	n	n	n	n	n	n	x	x
Cc1ccsc1C(=O)Nc1ccccc1N1CCCC1	n	n	n	n	n	n	x	x
Cc1ccc(C)c(OCc2cc(C(=O)N3CC[C@@H]4CCCC[C@H]4C3)no2)c1	n	n	5.5	n	n	6.5	n	3.3
O=C(Nc1ccc(Cl)cn1)c1cccc(OCc2ccccc2)c1	n	n	n	n	n	n	x	x
O=C(NC1CCCCC1)c1ccc2ccccc2c1	n	n	5.8	4.8	n	n	7.5	5.1
O=C(Nc1ccc(C(=O)N2CCCCC2)cc1)C1=CSCCO1	n	n	6.2	n	n	n	4.7	n
CCCCCc1c(-c2ccc(F)cc2)ncn1CCc1ccccc1OC	n	n	n	x	n	n	x	x
CCOC(=O)c1c(C)[nH]c(C(=O)OCc2ccccc2)c1C	n	1.9	15	n	12	n	12	5.5
CC(=O)Nc1ccc(NC(=S)NC(=O)C2CCCC2)cc1	n	n	4.9	n	n	n	n	n
COc1ccc(-c2cc(NC=O)c3ncc(-c4cc(OC)c(OC)c(OC)c4)n3c2)cc1	n	n	4.6	x	n	n	4.0	n
COc1ccc(/C=C2\SC(=S)N(CC(=O)OCC(=O)Nc3ccc(C)cc3Cl)C2=O)cc1	n	n	n	n	n	n	x	x
CN(Cc1ccccc1)c1nnc(N)s1	n	n	n	n	n	n	x	x
Cc1ccc(CN(C)C(=O)C2CCC(=O)N(CCc3ccccc3)C2)o1 (configuration not stated)	n	n	5.8	n	n	n	4.2	3.6
Cc1ccc(NC(=O)c2ccco2)nc1	n	n	8.0	n	12	n	8.7	6.8
COc1ccc(O)c(C(=O)CC(=O)c2ccncc2)c1	n	n	4.7	n	12	n	5.7	3.6
Cc1ccccc1S(=O)(=O)/N=C(/Nc1nc2ccccc2s1)c1ccccc1	n	n	5.5	n	11	n	3.8	4.1
N#CCC(=O)Nc1ccc(C(=O)OCC(=O)NCc2ccc3c(c2)OCO3)cc1	n	n	n	n	n	n	x	x
O=C(NC1CC1)c1cc2cc3ccccc3nc2s1	n	n	4.9	n	n	n	7.6	4.6
CCNC(=O)NC(=O)C(C)Sc1nc2ccccc2c(=O)n1-c1cccnc1 (configuration not stated)	n	n	n	n	n	n	x	x
